Assay outcomes deposited in PubChem by National Center for Advancing Translational Sciences (NCATS).
This is a sample that favours compounds with a hit; in the whole collection about 4.7% have one here.
D1 antagonist: blocks dopamine activation of the human D1 receptor; actives 3.2% (n = 360,000); activity change, negative = inhibition, % at 10 µM; P21728; AID 504652; HEK293 TREx D1 cells, calcium flux, dopamine EC80; hits give low values; in the data active = activity change below about -30%; also: % is scaled to controls: 0 for no effect and ±100 for the full control effect
Target sequence (P21728 whole entry, looked up): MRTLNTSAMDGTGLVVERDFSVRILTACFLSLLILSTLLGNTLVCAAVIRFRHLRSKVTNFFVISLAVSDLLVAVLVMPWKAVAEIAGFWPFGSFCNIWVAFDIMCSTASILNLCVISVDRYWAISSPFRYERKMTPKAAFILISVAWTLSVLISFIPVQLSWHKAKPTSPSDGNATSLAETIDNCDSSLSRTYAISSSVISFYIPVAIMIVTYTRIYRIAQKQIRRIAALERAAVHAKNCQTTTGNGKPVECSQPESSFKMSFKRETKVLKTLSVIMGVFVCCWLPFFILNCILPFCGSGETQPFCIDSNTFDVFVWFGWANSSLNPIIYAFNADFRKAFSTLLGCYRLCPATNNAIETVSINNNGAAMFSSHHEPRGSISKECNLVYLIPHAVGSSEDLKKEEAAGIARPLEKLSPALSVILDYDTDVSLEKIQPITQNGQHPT
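HEK293 T-REx cells expressing inducible, force-coupled D1 receptor; no-wash Ca dye, 30–90 min RT. Cmpd → 180 s read at 1 Hz → EC80 DA → 180 s read.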
TRHR PAM: TRH receptor (human) allosteric enhancement; enhancement, % at 2 µM; actives 0.66% (n = 360,000); TRHR cells, fluo-8 calcium fluorescence, EC20 TRH enhancement; P34981; in the data active = enhancement above about 30%; also: 0% is about no effect
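Enhancer read-out: after compound pinning and an initial kinetic agonist-mode read, an EC20 of TRH (10 nM final) was injected and fluo-8 calcium signal (Ex 480/Em 530) followed at 1 s/cycle for 100 cycles in TRHR-expressing cells.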
TRHR agonist: activates the human TRH receptor; P34981; TRHR cells, calcium flux fluo-8, FDSS agonist mode; activation, % at 2 µM; actives 0.18% (n = 360,000); AID 493084; also: 0% is about no effect
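Read-out: compound-evoked intracellular calcium rise in TRHR cells, fluo-8 dye, kinetic FDSS fluorescence at 1 s/cycle following a 10-cycle baseline. Cells cultured overnight before dye loading (30 min–1.5 h, RT).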
D1 agonist: activates the human D1 dopamine receptor; P21728; HEK293 T-REx D1 cells, calcium flux, agonist mode; activation, % at 2 µM; actives 1% (n = 360,000); AID 504660; also: 0% is about no effect
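Inducible HEK293 T-REx D1 cells, force-coupled to calcium signalling, were plated at 4000 cells/well with tetracycline and held overnight at 30 C. After no-wash calcium dye loading, compound-evoked calcium rise over 180 s flagged agonists.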
D1 PAM: enhances dopamine response at the human D1 receptor; HEK293 TREx D1 cells, calcium flux, dopamine EC20 potentiation; potentiation, % at 10 µM; actives 0.036% (n = 360,000); in the data active = potentiation above about 30%; also: 0% is about no effect
Numbers without * were called inactive; ! = not active in a repeat. Rule as the data show it, unless noted: active = activation above about 30%; inactive = the rest.

COc1ccc(C)cc1Nc1n[n+](C)c(-c2c3ccccc3cc3ccccc23)s1 was read as D1 antagonist -21, TRHR PAM 0, TRHR agonist 0, D1 agonist 3 and D1 PAM 2.
For COc1ccc(CNC(=O)c2cnc3sc(N4CCCCCC4)nn3c2=O)cc1 the results were D1 antagonist -7, TRHR PAM 3, TRHR agonist 0, D1 agonist -1 and D1 PAM 5.
For CCCOC(=O)c1ccc(NC(=O)c2ccc(Br)o2)cc1 the results were D1 antagonist -32*, TRHR PAM -1, TRHR agonist 0, D1 agonist 8 and D1 PAM -6.
`O=C(Nc1ccc(Br)cc1)c1cc(S(=O)(=O)N2CCc3ccccc32)ccc1F` gave D1 antagonist -50*, TRHR PAM 1, TRHR agonist 1, D1 agonist 7 and D1 PAM -3.
COc1ccc(C(=O)NCC(C)(C)SCc2c(C)cc(C)cc2C)cc1 was read as D1 antagonist -61*, TRHR PAM -3, TRHR agonist -2, D1 agonist 56* and D1 PAM 7.
CCOC(=O)/C(C#N)=C/c1cc(C)n(-c2ccc(C)cc2)c1C was read as D1 antagonist -75*, TRHR PAM 0, TRHR agonist 1, D1 agonist 2 and D1 PAM -30.
Screening CCOc1ccc(-c2c(C(=O)N/N=C/c3cccs3)nnn2-c2nonc2N)cc1 returned D1 antagonist 32, TRHR PAM 20, TRHR agonist 3, D1 agonist 10 and D1 PAM 5.
`O=S(=O)(c1ccc2c(c1)OCCO2)N1CCN(S(=O)(=O)c2cccc(Cl)c2F)CC1` gave D1 antagonist 5, TRHR PAM 0, TRHR agonist 0, D1 agonist 8 and D1 PAM -4.
For Cc1cc(C)c2c(=O)c3c(oc2c1)C(=O)N(CCCOC(C)C)C3c1ccccc1F (configuration not stated) the results were D1 antagonist -3, TRHR PAM 6, TRHR agonist -1, D1 agonist 0 and D1 PAM 0.
For COc1ccc(C2CC(Cn3cc(C#N)c(=O)n(C)c3=O)ON2C)cc1 (configuration not stated) the results were D1 antagonist -34*, TRHR PAM 14, TRHR agonist 0, D1 agonist 0 and D1 PAM -8.
`C/C(=N\OCc1nc2ccccc2c(=O)n1/N=C/c1cc(C)cc([N+](=O)[O-])c1O)c1ccccc1` gave D1 antagonist -33*, TRHR PAM -1, TRHR agonist 0, D1 agonist 12 and D1 PAM 0.
`O=C(CSc1nc(=O)[nH]c2c1CCCC2)Nc1cc(C(F)(F)F)cc(C(F)(F)F)c1` gave D1 antagonist 7, TRHR PAM 0, TRHR agonist 0, D1 agonist -1 and D1 PAM -4.
For CN(Cc1ccccc1)S(=O)(=O)c1ccc(Cl)nc1 the results were D1 antagonist 2, TRHR PAM 3, TRHR agonist -1, D1 agonist 0 and D1 PAM 1.
`O=C(Nc1ccc(Cl)c(Cl)c1)c1ccc(Cn2cc(Cl)cn2)cc1` gave D1 antagonist -7, TRHR PAM 3, TRHR agonist 0, D1 agonist 34* and D1 PAM -6.
`Cc1ccc(CNC(=O)C(=O)NCC(c2cccs2)S(=O)(=O)c2ccccc2)cc1` (configuration not stated) gave D1 antagonist 6, TRHR PAM -1, TRHR agonist 1, D1 agonist 11 and D1 PAM -1.
CC(C)C(=O)Nc1nnc(S(=O)(=O)N2CCCCCC2)s1 was read as D1 antagonist -32*!, TRHR PAM 7, TRHR agonist 1, D1 agonist 0 and D1 PAM -1.
For c1ccc(Cn2c(NCc3ccco3)nc3ccccc32)cc1 the results were D1 antagonist -36*, TRHR PAM -14, TRHR agonist 0, D1 agonist 6 and D1 PAM 2.
For CCCCNC(=O)c1nn(-c2ccc(C)cc2)c(=O)c2c1c1ccccc1n2C the results were D1 antagonist -5, TRHR PAM -3, TRHR agonist 1, D1 agonist 1 and D1 PAM 3.
